# JMJD2A Tudor inh: qHTS Assay for Inhibitors of JMJD2A-Tudor Domain | Lysine-specific demethylase 4A (Homo sapiens), O75164 | AlphaScreen JMJD2A-Tudor / H3K4me3 peptide binding | Potency, µM (series often up to 114 µM), without a hit: top-dose activity change, negative = inhibition, most hits filed as inhibitors | actives 4.4% (n = 390,000) | AID 504339, 2011; note: % is set by controls: 0 for no effect and ±100 for the full control effect; nearly all actives have a fitted effect of over 50% in size
# VDR inhibitor: Inhibitors of the vitamin D receptor (VDR): qHTS; Vitamin D3 receptor (Homo sapiens), P11473; actives 0.93% (n = 400,000); VDR-SRC2-3 peptide fluorescence polarization, 2 h; Potency, µM, for inactives: max response, negative = inhibition, usual class: inhibitors; note: % is set by controls: 0 for no effect and ±100 for the full control effect
#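 Two reagent solutions held at 4 deg C in the dark were dispensed, compounds pinned at 23 nl, and the mixture incubated 2 h at room temperature. Read-out: fluorescence polarization of VDR–SRC2-3 peptide binding.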
# PLK1 PBD block: qHTS for Inhibitors of PLK1-PDB (polo-like kinase 1 - polo-box domain): Primary Screen; AID 720504, 2013; actives 2.8% (n = 360,000); Potency, µM, without a hit: max response, negative = inhibition, usual class: inhibitors; Plk1 PBD binding of FITC phosphopeptide, fluorescence polarization; note: series mostly up to about 57 µM; % is set by controls: 0 for no effect and ±100 for the full control effect; nearly all actives have a fitted effect of over 65% in size
# L3MBTL1 block: qHTS Assay for the Inhibitors of L3MBTL1 | Potency, µM (top dose mostly 57.1 µM), inactives show at the top dose activity, negative = inhibition, hits mostly inhibitors | AlphaScreen L3MBTL1–H3K9me1 peptide binding | actives 0.66% (n = 230,000); note: % is set by controls: 0 for no effect and ±100 for the full control effect; nearly all actives have a fitted effect of over 60% in size
#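 First, the protein-peptide complex forms for 30 min at room temperature (L3MBTL1 50 nM, biotinylated H3K9me1 peptide 75 nM). Next, compounds are pin-transferred and incubated 30 min. Finally, AlphaScreen beads are added and read after 30 min.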
# HP1b binding inh: HTS for Inhibitors of HP1-beta Chromodomain Interactions with Methylated Histone Tails | Chromobox protein homolog 1 (Homo sapiens), P83916 | AlphaScreen HP1-beta / biotin-H3K9me3 peptide binding | Potency, µM (top dose mostly 114 µM), inactives show at the highest dose activity change, negative = inhibition, usual class: inhibitors | actives 0.56% (n = 390,000) | AID 540317, 2011; note: nearly all actives have a fitted effect of over 70% in size
# Target sequence (P83916 whole entry, looked up): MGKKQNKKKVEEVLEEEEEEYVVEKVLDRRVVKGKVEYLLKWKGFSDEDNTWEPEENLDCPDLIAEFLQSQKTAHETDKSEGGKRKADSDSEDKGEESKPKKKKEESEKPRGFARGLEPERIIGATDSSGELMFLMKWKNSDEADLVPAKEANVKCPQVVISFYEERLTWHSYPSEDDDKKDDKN
#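 HP1-beta protein (50 nM final) preincubated 30 min at room temperature with biotinylated H3(1-18)K9me3 peptide (50 nM) in PBS pH 7.4, 0.01% Tween-20, then compound added for 30 min. AlphaScreen streptavidin donor/nickel chelate acceptor beads (10 ug/mL final), 30 min dark, luminescence read.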
# BAZ2B block: qHTS Assay for Inhibitors of BAZ2B. Bromodomain adjacent to zinc finger domain protein 2B (Homo sapiens), Q9UIF8. AlphaScreen BAZ2B-H3K14Ac peptide displacement. Potency, µM (doses to about 114 µM), without a hit: at the top dose activity change, negative = inhibition, usual class: inhibitors. actives 4.4% (n = 360,000). AID 504333, 2011; note: % is set by controls: 0 for no effect and ±100 for the full control effect; nearly all actives have a fitted effect of over 60% in size
#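 Multi-concentration screen (max 110 uM) measuring displacement of acetylated histone H3 peptide from BAZ2B by AlphaScreen, using 50 nM protein, 50 nM peptide and 10 ug/mL streptavidin donor plus Ni-chelate acceptor beads.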
# Active calls of the source: *; ? = inconclusive; nt = no result given; [ ] = dose if it differs, or a comment. Rows were chosen to be rich in hits. Some 6.9% of all compounds tested hit in one or more screens of this group. Calls come from the whole dose curve; as a rule, active = well fitted curve in the direction sought with a large enough effect; inconclusive = small, poorly fitted or top-dose-only effect, or another doubt; inactive = no such curve, though single readings can be large; an effect the other way counts as inactive or inconclusive. Potency is the fitted concentration of half-maximal effect.
SMILES,JMJD2A Tudor inh,VDR inhibitor,PLK1 PBD block,L3MBTL1 block,HP1b binding inh,BAZ2B block
C[C@H](CO)N1C[C@H](C)[C@@H](CN(C)S(=O)(=O)c2ccccc2C#N)OCc2cn(nn2)CCCC1=O,nt,nt,-17%,nt,nt,nt
CC1=NN(c2cccc(F)c2)C(=O)/C1=C/c1ccc(N(C)C)cc1,-17%,-4%,-1%,-1%,-2%,-26%
O=C1C(Br)=Cc2cccc3cccc1c23,?,3%,-27%,nt,-37%,25µM*
COc1ccc(-c2cc(=O)n(-c3nc4ccccc4[nH]3)[nH]2)cc1,?,-17%,-10%,?,15%,28µM*
Cc1ccc(-c2nc(N3CCCC(C)C3)c3ccccc3n2)cc1 (centres undefined),67%,7%,nt,nt,108%,64%
NC(=O)c1cc(N2C(=O)C=CC2=O)ccc1Cl,25µM*,20µM*,21µM*,4%,?,?
OCCN(CC#CC(O)(c1ccccc1)c1cccc(F)c1)CCO (centres undefined),?,0%,-13%,12%,-5%,79µM*
CN(NC(=S)Nc1ccc(OC(F)F)cc1)C(=S)Nc1ccc(OC(F)F)cc1,-9%,5%,-25%,3%,-4%,-5%
CCCC(c1nnnn1CCOC)N1CCN(c2nc3ccccc3s2)CC1 (centres undefined),13µM*,?,5.3µM*,6%,-19%,-1%
COCCOC(=O)C1=C(C)NC2=C(C(=O)CCC2)C1c1ccc(N(C)C)cc1 (centres undefined),-23%,-1%,-7%,0%,7%,-4%
CCOc1ccc(CCNC(=O)CCCn2nc(C)c3sc4ccccc4c3c2=O)cc1,-7%,6%,nt,nt,0%,-13%
CNC(=O)[C@H]1O[C@@H](n2cnc3c(N)ncnc32)[C@H](O)[C@@H]1O,nt,3%,nt,nt,nt,nt
CO/N=C/c1c(C(=O)OC)nn(-c2ccccc2)c1Cl,?,?,3.8µM*,3%,23%,-3%
CC1=NN(Cc2ccccc2)C(=O)C1C(c1ccccc1)C(C#N)C#N (centres undefined),-34%,?,24µM*,-15%,1%,2%[57.1 µM]
c1ccc2c(c1)OC(CCCN1CCCCC1)c1ccccc1S2 (centres undefined),-24%,-4%,-2%,?,5%,1%
CONC(=O)C[C@@H](C#N)NC(=O)[C@@H]1CCCN1C(=O)[C@@H](NC(=O)c1ccc(N)c(Cl)c1)C(C)(C)C,-26%,nt,nt,nt,nt,nt
COc1ccc(NC(=O)CN(C)C(=O)CCc2ccccc2)cc1,-16%,15%,-5%,nt,25%,2%
O=C(CN1C(=O)c2cccc3cccc1c23)Nc1cccnc1,-6%[11.4 µM],7%,30µM*,-28%,-8%,1%
CCOc1ccc(NC(=O)C(=O)NCC(c2cccnc2)N2CCc3ccccc32)cc1 (centres undefined),1%,10%,nt,nt,31%,3%
CCOc1ccc(/C=C2/SC(=S)N(CCC(=O)Nc3ccc(C(=O)O)cc3)C2=O)cc1,10µM*,11%,?,nt,35µM*,32µM*
CN(Cc1c(O)ccc2c1oc(=O)c1ccccc12)C1CCCCC1,4µM*,2%,-9%,nt,?,5.6µM*
CSc1ccc(CNC(=O)C(C)n2nc(C)c3c(C)n(-c4ccccc4)nc3c2=O)cc1 (centres undefined),-32%,-21%,21µM*,nt,-9%,-22%
